{"source": "PubChem BioAssay AID1159580", "about": "(chemical genetic matrix, 2015)", "assay": "chemical genetic growth profiling, strain panel (AID 1159580);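 note: tested at 20 µM; growth read once vehicle control cultures reached saturation at 30 °C; 1 = growth at the plate median or of vehicle wells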", "details": "growth OD", "note": "“And” between values parts separate entries of the source, which are not always exact repeats. Equal values may be shown once. Hit rate of the full screen: of about 5,500 compounds, about 2,000 (36%) were called active. Inconclusive results (about 18%) are left out. Some of the results follow. A number with no mark means an inactive call. Cut-off read from the data, not from the text of the source: active = normalized growth mostly below about 0.91 (no sharp cut-off); inconclusive = no clear call, values can overlap the other calls; inactive = mostly above about 0.92."}
{"compound": "CN(C)CCOC(=O)COc1ccc(Cl)cc1", "values": [{"measurement": "normalized growth", "setting": "S. cerevisiae deletion strains, locus YKL009W, strain mrt4, stronger effect = lower value", "result": 1.04}, {"measurement": "normalized growth", "setting": "S. cerevisiae deletion strains, locus YKL068W, stronger effect = lower value", "result": 1}, {"measurement": "normalized growth", "setting": "S. cerevisiae deletion strains, locus YKL085W, strain MDH1 (second series), stronger effect = lower value", "result": 1.01}, {"measurement": "normalized growth", "setting": "S. cerevisiae deletion strains, locus YKL085W, strain MDH1, stronger effect = lower value", "result": 1.01}, {"measurement": "normalized growth", "setting": "S. cerevisiae deletion strains, locus YKL160W, strain elf1, stronger effect = lower value", "result": 0.972}, {"measurement": "normalized growth", "setting": "S. cerevisiae deletion strains, locus YKL190W, strain CNB1, stronger effect = lower value", "result": 1.01}, {"measurement": "normalized growth", "setting": "S. cerevisiae deletion strains, locus YKR001C, strain vps1, stronger effect = lower value", "result": "1.14 [resistant] (active)"}, {"measurement": "normalized growth", "setting": "S. cerevisiae deletion strains, locus YKR026C, strain gcn3, stronger effect = lower value", "result": 0.948}, {"measurement": "normalized growth", "setting": "S. cerevisiae deletion strains, locus YKR091W, strain srl3, stronger effect = lower value", "result": 0.969}, {"measurement": "normalized growth", "setting": "S. cerevisiae deletion strains, locus YLL001W, strain dnm1, stronger effect = lower value", "result": 0.959}, {"measurement": "normalized growth", "setting": "S. cerevisiae deletion strains, locus YLL026W, stronger effect = lower value", "result": 0.969}, {"measurement": "normalized growth", "setting": "S. cerevisiae deletion strains, locus YLL041C, strain sdh2, stronger effect = lower value", "result": 0.961}, {"measurement": "normalized growth", "setting": "S. cerevisiae deletion strains, locus YLR027C, strain aat2, stronger effect = lower value", "result": 0.972}, {"measurement": "normalized growth", "setting": "S. cerevisiae deletion strains, locus YLR039C, strain RIC1, stronger effect = lower value", "result": "1.61 [resistant] (active)"}, {"measurement": "normalized growth", "setting": "S. cerevisiae deletion strains, locus YLR058C, strain SHM2, stronger effect = lower value", "result": 1.02}, {"measurement": "normalized growth", "setting": "S. cerevisiae deletion strains, locus YLR102C, strain apc9, stronger effect = lower value", "result": 1.02}, {"measurement": "normalized growth", "setting": "S. cerevisiae deletion strains, locus YLR113W, strain HOG1, stronger effect = lower value", "result": 0.971}, {"measurement": "normalized growth", "setting": "S. cerevisiae deletion strains, locus YLR221C, strain rsa3, stronger effect = lower value", "result": 0.987}, {"measurement": "normalized growth", "setting": "S. cerevisiae deletion strains, locus YLR258W, strain gsy2, stronger effect = lower value", "result": 0.965}, {"measurement": "normalized growth", "setting": "S. cerevisiae deletion strains, locus YLR262C, strain YPT6 (second series), stronger effect = lower value", "result": 1.08}, {"measurement": "normalized growth", "setting": "S. cerevisiae deletion strains, locus YLR262C, strain YPT6, stronger effect = lower value", "result": "1.85 [resistant] (active)"}, {"measurement": "normalized growth", "setting": "S. cerevisiae deletion strains, locus YLR268W, strain sec22, stronger effect = lower value", "result": "1.15 [resistant] (active)"}, {"measurement": "normalized growth", "setting": "S. cerevisiae deletion strains, locus YLR320W, strain mms22, stronger effect = lower value", "result": 1.01}, {"measurement": "normalized growth", "setting": "S. cerevisiae deletion strains, locus YLR330W, strain CHS5, stronger effect = lower value", "result": 1.02}, {"measurement": "normalized growth", "setting": "S. cerevisiae deletion strains, locus YLR342W, strain FKS1 (second series), stronger effect = lower value", "result": 0.953}, {"measurement": "normalized growth", "setting": "S. cerevisiae deletion strains, locus YLR342W, strain FKS1, stronger effect = lower value", "result": 0.97}, {"measurement": "normalized growth", "setting": "S. cerevisiae deletion strains, locus YLR357W, strain rsc2, stronger effect = lower value", "result": 1.01}, {"measurement": "normalized growth", "setting": "S. cerevisiae deletion strains, locus YLR370C, strain arc18, stronger effect = lower value", "result": 0.962}, {"measurement": "normalized growth", "setting": "S. cerevisiae deletion strains, locus YLR371W, strain rom2, stronger effect = lower value", "result": 1.02}, {"measurement": "normalized growth", "setting": "S. cerevisiae deletion strains, locus YLR384C, strain iki3, stronger effect = lower value", "result": 0.983}, {"measurement": "normalized growth", "setting": "S. cerevisiae deletion strains, locus YLR418C, strain cdc73, stronger effect = lower value", "result": "1.21 [resistant] (active)"}, {"measurement": "normalized growth", "setting": "S. cerevisiae deletion strains, locus YML016C, strain PPZ1, stronger effect = lower value", "result": 1.02}, {"measurement": "normalized growth", "setting": "S. cerevisiae deletion strains, locus YML032C, strain rad52, stronger effect = lower value", "result": 1.07}, {"measurement": "normalized growth", "setting": "S. cerevisiae deletion strains, locus YML120C, strain ndi1, stronger effect = lower value", "result": 0.966}, {"measurement": "normalized growth", "setting": "S. cerevisiae deletion strains, locus YML124C, strain tub3, stronger effect = lower value", "result": 1.04}, {"measurement": "normalized growth", "setting": "S. cerevisiae deletion strains, locus YMR058W, strain fet3, stronger effect = lower value", "result": 0.976}, {"measurement": "normalized growth", "setting": "S. cerevisiae deletion strains, locus YMR078C, strain ctf18, stronger effect = lower value", "result": 1.05}, {"measurement": "normalized growth", "setting": "S. cerevisiae deletion strains, locus YMR125W, strain sto1, stronger effect = lower value", "result": 0.965}, {"measurement": "normalized growth", "setting": "S. cerevisiae deletion strains, locus YMR129W, stronger effect = lower value", "result": 0.973}, {"measurement": "normalized growth", "setting": "S. cerevisiae deletion strains, locus YMR205C, strain PFK2, stronger effect = lower value", "result": 0.986}, {"measurement": "normalized growth", "setting": "S. cerevisiae deletion strains, locus YMR223W, strain ubp8, stronger effect = lower value", "result": 1.04}, {"measurement": "normalized growth", "setting": "S. cerevisiae deletion strains, locus YMR231W, strain pep5, stronger effect = lower value", "result": 0.976}, {"measurement": "normalized growth", "setting": "S. cerevisiae deletion strains, locus YMR263W, strain SAP30, stronger effect = lower value", "result": 1.05}, {"measurement": "normalized growth", "setting": "S. cerevisiae deletion strains, locus YMR307W, strain GAS1, stronger effect = lower value", "result": 0.963}, {"measurement": "normalized growth", "setting": "S. cerevisiae deletion strains, locus YNL067W, strain RPL9B, stronger effect = lower value", "result": 1.06}, {"measurement": "normalized growth", "setting": "S. cerevisiae deletion strains, locus YNL071W, strain lat1, stronger effect = lower value", "result": 0.988}, {"measurement": "normalized growth", "setting": "S. cerevisiae deletion strains, locus YNL128W, strain TEP1, stronger effect = lower value", "result": 1.03}, {"measurement": "normalized growth", "setting": "S. cerevisiae deletion strains, locus YNL153C, strain GIM3, stronger effect = lower value", "result": "1.03 and 0.882"}, {"measurement": "normalized growth", "setting": "S. cerevisiae deletion strains, locus YNL175C, strain NOP13, stronger effect = lower value", "result": 0.949}, {"measurement": "normalized growth", "setting": "S. cerevisiae deletion strains, locus YNL183C, strain NPR1, stronger effect = lower value", "result": 0.962}, {"measurement": "normalized growth", "setting": "S. cerevisiae deletion strains, locus YNL197C, strain WHI3, stronger effect = lower value", "result": 0.954}, {"measurement": "normalized growth", "setting": "S. cerevisiae deletion strains, locus YNL209W, strain ssb2, stronger effect = lower value", "result": 0.974}, {"measurement": "normalized growth", "setting": "S. cerevisiae deletion strains, locus YNL224C, strain SQS1, stronger effect = lower value", "result": 1.01}, {"measurement": "normalized growth", "setting": "S. cerevisiae deletion strains, locus YNL233W, strain BNI4, stronger effect = lower value", "result": 1.07}, {"measurement": "normalized growth", "setting": "S. cerevisiae deletion strains, locus YNL248C, strain rpa49, stronger effect = lower value", "result": 0.996}, {"measurement": "normalized growth", "setting": "S. cerevisiae deletion strains, locus YNL250W, strain rad50, stronger effect = lower value", "result": 1.01}, {"measurement": "normalized growth", "setting": "S. cerevisiae deletion strains, locus YNL271C, strain bni1, stronger effect = lower value", "result": 1.04}, {"measurement": "normalized growth", "setting": "S. cerevisiae deletion strains, locus YNL298W, strain CLA4, stronger effect = lower value", "result": 1.02}, {"measurement": "normalized growth", "setting": "S. cerevisiae deletion strains, locus YNL307C, strain MCK1, stronger effect = lower value", "result": 1.05}, {"measurement": "normalized growth", "setting": "S. cerevisiae deletion strains, locus YNL322C, strain KRE1 (second series), stronger effect = lower value", "result": 0.977}, {"measurement": "normalized growth", "setting": "S. cerevisiae deletion strains, locus YNL322C, strain KRE1, stronger effect = lower value", "result": 1.02}, {"measurement": "normalized growth", "setting": "S. cerevisiae deletion strains, locus YNR049C, strain mso1, stronger effect = lower value", "result": 0.955}, {"measurement": "normalized growth", "setting": "S. cerevisiae deletion strains, locus YNR052C, strain pop2, stronger effect = lower value", "result": 1.07}, {"measurement": "normalized growth", "setting": "S. cerevisiae deletion strains, locus YOL006C, strain TOP1, stronger effect = lower value", "result": 1.01}, {"measurement": "normalized growth", "setting": "S. cerevisiae deletion strains, locus YOL012C, strain htz1", "result": 1.88}, {"measurement": "normalized growth", "setting": "S. cerevisiae deletion strains, locus YOL147C, strain pex11, stronger effect = lower value", "result": 1.03}, {"measurement": "normalized growth", "setting": "S. cerevisiae deletion strains, locus YOR001W, strain rrp6, stronger effect = lower value", "result": 0.947}, {"measurement": "normalized growth", "setting": "S. cerevisiae deletion strains, locus YOR061W, strain CKA2, stronger effect = lower value", "result": 1.03}, {"measurement": "normalized growth", "setting": "S. cerevisiae deletion strains, locus YOR069W, strain VPS5, stronger effect = lower value", "result": 1}, {"measurement": "normalized growth", "setting": "S. cerevisiae deletion strains, locus YOR070C, strain gyp1, stronger effect = lower value", "result": 0.984}, {"measurement": "normalized growth", "setting": "S. cerevisiae deletion strains, locus YOR080W, strain dia2, stronger effect = lower value", "result": 0.952}, {"measurement": "normalized growth", "setting": "S. cerevisiae deletion strains, locus YOR083W, strain WHI5 (second series), stronger effect = lower value", "result": 0.994}, {"measurement": "normalized growth", "setting": "S. cerevisiae deletion strains, locus YOR083W, strain WHI5, stronger effect = lower value", "result": 0.979}, {"measurement": "normalized growth", "setting": "S. cerevisiae deletion strains, locus YOR106W, strain vam3, stronger effect = lower value", "result": 1}, {"measurement": "normalized growth", "setting": "S. cerevisiae deletion strains, locus YOR136W, strain idh2, stronger effect = lower value", "result": 1.03}, {"measurement": "normalized growth", "setting": "S. cerevisiae deletion strains, locus YOR144C, strain elg1, stronger effect = lower value", "result": 1.02}, {"measurement": "normalized growth", "setting": "S. cerevisiae deletion strains, locus YOR184W, strain ser1, stronger effect = lower value", "result": "1.15 [resistant] (active)"}, {"measurement": "normalized growth", "setting": "S. cerevisiae deletion strains, locus YOR231W, strain MKK1, stronger effect = lower value", "result": 1.05}, {"measurement": "normalized growth", "setting": "S. cerevisiae deletion strains, locus YOR265W, strain rbl2, stronger effect = lower value", "result": 0.964}, {"measurement": "normalized growth", "setting": "S. cerevisiae deletion strains, locus YOR270C, strain vph1, stronger effect = lower value", "result": 0.884}, {"measurement": "normalized growth", "setting": "S. cerevisiae deletion strains, locus YOR290C, strain snf2, stronger effect = lower value", "result": 0.962}, {"measurement": "normalized growth", "setting": "S. cerevisiae deletion strains, locus YOR316C, strain cot1, stronger effect = lower value", "result": 1.02}, {"measurement": "normalized growth", "setting": "S. cerevisiae deletion strains, locus YPL051W, strain arl3, stronger effect = lower value", "result": 0.986}, {"measurement": "normalized growth", "setting": "S. cerevisiae deletion strains, locus YPL055C, strain LGE1, stronger effect = lower value", "result": "1.06 and 1.03"}, {"measurement": "normalized growth", "setting": "S. cerevisiae deletion strains, locus YPL078C, strain atp4, stronger effect = lower value", "result": 0.973}, {"measurement": "normalized growth", "setting": "S. cerevisiae deletion strains, locus YPL106C, strain sse1, stronger effect = lower value", "result": 0.878}, {"measurement": "normalized growth", "setting": "S. cerevisiae deletion strains, locus YPL240C, strain hsp82, stronger effect = lower value", "result": 0.957}, {"measurement": "normalized growth", "setting": "S. cerevisiae deletion strains, locus YPL241C, strain CIN2, stronger effect = lower value", "result": 1.01}, {"measurement": "normalized growth", "setting": "S. cerevisiae deletion strains, locus YPL256C, strain CLN2, stronger effect = lower value", "result": 1.1}, {"measurement": "normalized growth", "setting": "S. cerevisiae deletion strains, locus YPR119W, strain clb2, stronger effect = lower value", "result": 1.03}, {"measurement": "normalized growth", "setting": "S. cerevisiae deletion strains, locus YPR141C, strain kar3, stronger effect = lower value", "result": 1.02}, {"measurement": "normalized growth", "setting": "S. cerevisiae deletion strains, locus YPR163C, strain tif3, stronger effect = lower value", "result": 1.06}, {"measurement": "normalized growth", "setting": "S. cerevisiae deletion strains, locus YPR167C, strain met16, stronger effect = lower value", "result": 1.05}, {"measurement": "normalized growth", "setting": "S. cerevisiae deletion strains, strain wtn01, stronger effect = lower value", "result": 1.04}, {"measurement": "normalized growth", "setting": "S. cerevisiae strains, strain wild type, stronger effect = lower value", "result": 1.03}]}
